In PubChem BioAssay AID720551 (National Center for Advancing Translational Sciences (NCATS), 2013):
Screen size: about 340,000 compounds; about 1,300 (0.38%) were called active. Shown is part of a subset that was picked to be rich in actives. Unmarked numbers belong to inactive results.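 The calls were made as follows: active = maximum activity change below -70%; inconclusive = maximum activity change between -70% and -50%; inactive = maximum activity change above -50%.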

Each molecule was assayed against Voltage-gated inwardly rectifying potassium channel KCNH2 (Homo sapiens) (UniProt Q12809) (assay: qHTS for Inhibitors of KCHN2 3.1: Wildtype qHTS). Settings: U2OS, BacMam KCNH2, thallium flux FluxOr; at 1.84 µM; stronger effect = lower value.
Source text: Many antipsychotic drugs that inhibit the neurotransmitter dopamine also bind to hERG1 channel which might help explain their antipsychotic activity but also produces cardiac side effects. The discovery of the novel KCNH2 3.1 isoform offers a potential new target for the development of antipsychotic drugs without cardiac side effects. This proposal will use a high throughput thallium flux assay developed for KCNH2 to screen compounds that modulate the activity of KCNH2 3.1. The wild type KCNH2 channel will also be screened in parallel to help define the selective modulators of this KCNH2 3.1 potassium channel. The resulting compounds will be validated in electrophysiology experiments. The availability of animal models will allow future testing in vivo for effects on memory and other aspects of animal physiology linked with psychosis. NIH Chemical Genomics Center [NCGC] NIH Molecular Libraries Probe Centers Network [MLPCN] MLPCN Grant: MH096539 Assay Submitter (PI): James Barrow, Johns Hopkins University, Lieber Institute for Brain Development
U2OS cells were resuspended in cell media containing 10% fetal calf serum (FCS) at a concentration of 2 million cells / mL. The solution was treated with the Wild-type virus at 2.03 x 10^8 / mL and allowed to incubate at room temperature in the dark. After 4 hours of incubation, DMEM + 10% fetal bovine serum (FBS) was added to the cell solution. Three microliter was then dispensed into a 1536 tissue culture treated black assay plates which were incubated overnight at 37 C. Two microliter of loading buffer (HBSS + HEPES + Red40 dye quencher + FluxOr dye) was added and the assay plates were incubated for 45 min at room temperature in the dark. […] A stimulation buffer was added to the plate and the second kinetic read (2 min) was obtained. The rate constant was calculated from the kinetic reads and normalized to the positive and negative DMSO controls.
% is scaled to controls: 0 for no effect and ±100 for the full control effect.

Sequence of Voltage-gated inwardly rectifying potassium channel KCNH2 (Homo sapiens) (Q12809 whole entry, looked up, canonical isoform): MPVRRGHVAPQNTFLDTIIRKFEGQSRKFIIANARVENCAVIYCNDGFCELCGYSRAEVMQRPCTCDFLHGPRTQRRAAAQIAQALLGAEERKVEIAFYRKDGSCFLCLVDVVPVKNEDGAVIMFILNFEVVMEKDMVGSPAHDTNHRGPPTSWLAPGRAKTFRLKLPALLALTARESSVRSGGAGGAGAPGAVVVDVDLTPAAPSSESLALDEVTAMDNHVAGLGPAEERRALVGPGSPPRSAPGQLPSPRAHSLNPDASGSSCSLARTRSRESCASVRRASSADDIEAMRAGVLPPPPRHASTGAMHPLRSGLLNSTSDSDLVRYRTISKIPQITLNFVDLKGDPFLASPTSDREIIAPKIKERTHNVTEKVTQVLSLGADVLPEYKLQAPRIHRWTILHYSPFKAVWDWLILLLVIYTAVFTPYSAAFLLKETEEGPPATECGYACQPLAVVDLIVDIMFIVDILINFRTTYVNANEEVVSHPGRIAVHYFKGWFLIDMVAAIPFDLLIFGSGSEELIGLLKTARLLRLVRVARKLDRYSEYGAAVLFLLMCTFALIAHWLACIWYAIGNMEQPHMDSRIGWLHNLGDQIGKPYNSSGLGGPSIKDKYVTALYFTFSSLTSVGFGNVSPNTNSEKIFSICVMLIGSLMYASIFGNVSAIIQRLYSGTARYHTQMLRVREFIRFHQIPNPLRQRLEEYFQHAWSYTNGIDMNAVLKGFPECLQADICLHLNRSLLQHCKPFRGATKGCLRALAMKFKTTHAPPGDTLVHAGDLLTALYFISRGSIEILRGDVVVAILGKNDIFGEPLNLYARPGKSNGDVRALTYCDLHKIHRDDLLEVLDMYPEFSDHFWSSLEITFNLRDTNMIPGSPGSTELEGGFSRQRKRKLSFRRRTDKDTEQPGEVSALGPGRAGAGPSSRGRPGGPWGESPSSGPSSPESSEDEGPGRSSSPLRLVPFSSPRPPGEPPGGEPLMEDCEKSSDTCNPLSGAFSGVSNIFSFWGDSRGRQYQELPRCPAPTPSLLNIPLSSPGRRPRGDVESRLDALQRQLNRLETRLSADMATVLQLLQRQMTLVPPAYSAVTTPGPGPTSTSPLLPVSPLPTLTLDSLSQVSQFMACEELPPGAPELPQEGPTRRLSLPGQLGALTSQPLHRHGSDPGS

| Compound | activity change |
| --- | --- |
| Cc1ccc(-c2ccc(CN3C(C(C)C)C(=O)N(Cc4cn(CCC5OCCO5)nn4)CCS3(=O)=O)cc2)cc1 (stereo not given) | -23.7% |
| CCCOc1cccc(C(=O)Nc2nnn(CCC)n2)c1 | -113% (active) |
| Cc1c(C=O)c2ccccn2c1C(=O)c1ccncc1 | -70.5% (active) |
| COc1cc(C(=O)N2CCN(C/C=C/c3ccccc3)CC2)cc(OC)c1C | -0.254% |
| CCOc1ccc(C2c3[nH]c4ccccc4c3CCN2Cc2cn(CC)nc2C)cc1 (stereo not given) | 23.4% |
| COC(=O)C[C@H]1C[C@@H]2c3cc(N(C)C)ccc3O[C@@H]2[C@H](CO)O1 | -11.4% |
| COc1cc(C)c(CN2CCN(C(=O)CCC(=O)c3ccc(C)s3)CC2)cc1OC | 1.74% |
| O=C(Nc1cccn(Cc2ccccc2Cl)c1=O)NC1CCCCC1 | -11.4% |
| Cc1ccc(S(=O)(=O)N(C)C)cc1NC(=O)COC(=O)/C=C/c1cccs1 | -3.39% |
| COc1ccc(NC(=O)N(C)C[C@@H]2OCc3cn(nn3)CCCC(=O)N([C@H](C)CO)C[C@H]2C)c(OC)c1 | 3.91% |
| O=S(=O)(c1cccc(C(F)(F)F)c1)N1c2ccccc2-n2cccc2C1c1cccnc1 (stereo not given) | -12.2% |
| O=C(c1ccccc1)c1cc(-c2ccccn2)c(N2CCOCC2)s1 | -186% (active) |
| O=C(NCc1nnnn1-c1ccc(Cl)cc1)c1ccc([N+](=O)[O-])o1 | 7.93% |
| O=C(OCc1ccccc1)N1CCC2CC1c1cc(N3CCN(S(=O)(=O)c4cc(Cl)cc(Cl)c4)CC3)ccc12 (stereo not given) | 3.43% |
| COc1ccccc1C(=O)NC(=S)Nc1ccc(N2CCOCC2)cc1 | -8.97% |
| C#CCN(C[C@@H]1[C@@H](OC(=O)NC2CC2)[C@@H](OC(=O)NC2CC2)Cn2c(=O)ccc(=O)n21)S(=O)(=O)c1ccc(C)cc1 | 2.34% |
| CC(NC(=O)c1ccco1)C(=O)Nc1nc(-c2ccccn2)cs1 (stereo not given) | -212% (active) |
| O=C(CCN1CCCCC1)Nc1ccc(F)c(F)c1 | -2.99% |
| COC(=O)C[C@H]1C[C@@H]2c3cc(NC(=O)Nc4ccccc4)ccc3O[C@@H]2[C@@H](CO)O1 | -0.954% |
| COc1ccccc1C(=O)NCc1nnc(SC(C)C(=O)Nc2nccs2)n1C (stereo not given) | -5.03% |
| c1ccc2c(c1)nnn2-c1ccncc1 | -10.2% |
| O=C(CN1CCN(C(=O)c2ccco2)CC1)Nc1ccc2c(c1)OCO2 | -4.79% |
| CC1CN(C(=O)CCC(=O)NC2CCN(Cc3ccccc3)CC2)c2ccccc2O1 (stereo not given) | 16.1% |

| Compound | activity change |
| --- | --- |
| CCOc1ccc(NC(=O)N2CCN(CC)CC2)cc1 | 0.628% |
| Cc1nn(-c2ccccc2)c2c1C(=O)NC(=O)C(C)(C)C2 | -0.0713% |
| CC(C)NC(=O)Nc1ccc2c(c1)C(=O)N([C@H](C)CO)C[C@H](C)[C@@H](CN(C)Cc1ccc(C(F)(F)F)cc1)OCCCC[C@@H](C)O2 | -10.8% |
| CCOCCCN(C)C1CCN(C(=O)c2oc3ccccc3c2NC(=O)COc2cccc(C)c2)CC1 | -82.2% (active) |
| O=C(c1ccc(Cl)c([N+](=O)[O-])c1)N1CCN(c2ccccc2)CC1 | 9.59% |
| C[C@H]1CN([C@@H](C)CO)C(=O)CCCn2cc(nn2)CO[C@@H]1CN(C)S(=O)(=O)c1ccc(-n2cccn2)cc1 | 12.7% |
| COc1ccc(CCNC(=O)CCc2cn(C)c3ccccc23)c(OC)c1 | 6.58% |
| O=C(CN1CCCCC1)Nc1ccccc1C(=O)NC1CC1 | 4.09% |
| CCn1c(C)nc2c1C(=O)c1ccccc1C2=O | -229% (active) |
| CCOC(=O)c1ccccc1OC(=O)Oc1ccccc1C(=O)OCC | -141% (active) |
| C[C@H]1CN([C@@H](C)CO)C(=O)CCCn2cc(nn2)CO[C@@H]1CN(C)S(=O)(=O)c1cccc(C#N)c1 | -15.1% |
| Cc1cc(C)cc(C(=O)NCC(=O)OCC(=O)N2CCCCC2)c1 | -9.23% |
| Cc1nc2nc[nH]n2c(=O)c1NC(=O)c1cccc(OCC(C)C)c1 | -180% (active) |
| O=C1OCCC1=COCCCCOC=C1CCOC1=O | 0.218% |
| C=CCNC(=O)c1sc(SC)cc1-c1ccc(Cl)cc1 | -187% (active) |
| CC1(C)CC(=O)C=C(c2ccccc2CO)C1=O | 2.31% |
| COc1cc(-c2nnc(NC(=O)CS(=O)(=O)c3ccc(Cl)cc3)o2)cc(OC)c1OC | -3.22% |
| CCOC(=O)C1CCCN(Cc2nc(N)nc(Nc3ccc(C)cc3)n2)C1 (stereo not given) | 27.8% |
| C[C@@H]1CN([C@@H](C)CO)C(=O)CCCn2cc(nn2)CO[C@H]1CN(C)S(=O)(=O)c1ccc(-n2cccn2)cc1 | -21.9% |
| COc1cccc(CC2(CO)CCCN(CC3=Cc4cc(OC)ccc4OC3)C2)c1 (stereo not given) | 8.29% |
| COCCNC(=O)c1ccc(N2CCC3(CC2)OCCO3)c([N+](=O)[O-])c1 | -4.71% |
| Cn1c(CCN2CCN(c3ccccn3)CC2)nc2cc(NS(=O)(=O)c3ccc(F)cc3)ccc21 | -20.6% |
